# Results filed as inconclusive are left out. Where a call stands in place of a potency, no number is given. A number with no mark means an inactive call. Calls of active or inactive are those of the source. Unless noted, the call rests on the fitted dose curve; in most records, active means well fitted curve in the direction sought with a large enough effect; inconclusive means small, poorly fitted or top-dose-only effect, or another doubt; inactive means no such curve, though single readings can be large; an effect the other way counts as inactive or inconclusive.
# Key:
# [1] = biological target: Aldehyde dehydrogenase, mitochondrial (Homo sapiens) (UniProt P05091); assay: qHTS for Inhibitors of the Aldehyde Dehydrogenase Family (ALDH2) Validation screens (AID 2061302; active means well fitted inhibition curve with a large enough effect; title and protocol of this record describe different tests)
# [2] = biological target: Retinaldehyde dehydrogenase 3 (Homo sapiens) (UniProt P47895); assay: qHTS for Inhibitors of the Aldehyde Dehydrogenase Family (ALDH1A3) Primary screen (AID 2061315)
# [3] = BET inhibitor-based combinations targeting novel dependencies in MECOM-rearranged (r) AML: SET-2 cell line (AID 2202231); settings: SET-2 AML cells viability, CellTiter-Glo luminescence, 48 h; viability: stronger effect = lower value, concentration not given here; further: nearly all actives have a fitted effect of over 35% in size; further: potency means the concentration at half of the fitted maximal effect
# Outline: (§1)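 Cells were plated at 500 per well and exposed to an 11-point dose series of each drug for 48 hr. Viability was measured by CellTiter-Glo luminescence, normalized to DMSO and empty-well controls, and summarized as AUC and per-cell-line Z-AUC.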
# [4] = BET inhibitor-based combinations targeting novel dependencies in MECOM-rearranged (r) AML: OCI-AML3 cell line (AID 2202232); settings: Potency: OCI-AML3 viability; further: nearly all actives have a fitted effect of over 35% in size; further: potency means the concentration at half of the fitted maximal effect
# Outline: as §1
# [5] = BET inhibitor-based combinations targeting novel dependencies in MECOM-rearranged (r) AML: MV-4-11 cell line (AID 2202233); further: nearly all actives have a fitted effect of over 45% in size; further: potency means the concentration at half of the fitted maximal effect
# Outline: (§2)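 Activity is given as area under the curve and as Z-AUC, mean-centred within each cell line. It comes from 11-point dose curves normalized to DMSO and empty wells. CellTiter-Glo luminescence was read after 48 hr drug exposure of 500 cells/well.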
# [6] = BET inhibitor-based combinations targeting novel dependencies in MECOM-rearranged (r) AML: UCSD-AML1 cell line (AID 2202235); further: nearly all actives have a fitted effect of over 40% in size; further: potency means the concentration at half of the fitted maximal effect
# Outline: as §2
# [7] = BET inhibitor-based combinations targeting novel dependencies in MECOM-rearranged (r) AML: AML-191 cell line (AID 2202236; further: nearly all actives have a fitted effect of over 35% in size; further: potency means the concentration at half of the fitted maximal effect)
# Outline: as §1
# [8] = BET inhibitor-based combinations targeting novel dependencies in MECOM-rearranged (r) AML: AML-194 cell line (AID 2202237; further: nearly all actives have a fitted effect of over 40% in size; further: potency means the concentration at half of the fitted maximal effect)
# Outline: as §1
# [9] = biological target: Retinaldehyde dehydrogenase 3 (Homo sapiens) (UniProt P47895); assay: qHTS for Inhibitors of the Aldehyde Dehydrogenase Family (ALDH1A3) Validation screen (AID 2061312); further: nearly all actives have a fitted effect of over 45% in size; further: potency means the concentration at half of the fitted maximal effect
# [10] = BET inhibitor-based combinations targeting novel dependencies in MECOM-rearranged (r) AML: HNT-34 cell line (AID 2202234); further: nearly all actives have a fitted effect of over 35% in size; further: potency means the concentration at half of the fitted maximal effect
# Outline: as §2
# [11] = biological target: Aldehyde dehydrogenase, mitochondrial (Homo sapiens) (UniProt P05091); assay: qHTS for Inhibitors of the Aldehyde Dehydrogenase Family (ALDH2) Confirmatory screens (AID 2061303; active means well fitted inhibition curve with a large enough effect; title and protocol of this record describe different tests; further: nearly all actives have a fitted effect of over 45% in size; further: potency means the concentration at half of the fitted maximal effect)
# [12] = qHTS for Inhibitors of the Aldehyde Dehydrogenase Family (ALDH1A2, ALDH1A3, ALDH2, ALDH3A1) (AID 2061307); further: nearly all actives have a fitted effect of over 50% in size
# [13] = biological target: Aldehyde dehydrogenase, mitochondrial (Homo sapiens) (UniProt P05091); assay: qHTS for Inhibitors of the Aldehyde Dehydrogenase Family (ALDH2) Primary screen (AID 2061308); further: nearly all actives have a fitted effect of over 55% in size; further: potency means the concentration at half of the fitted maximal effect
# [14] = biological target: Retinaldehyde dehydrogenase 3 (Homo sapiens) (UniProt P47895); assay: qHTS for Inhibitors of the Aldehyde Dehydrogenase Family (ALDH1A3) Confirmatory screens (AID 2061311); further: nearly all actives have a fitted effect of over 60% in size; further: potency means the concentration at half of the fitted maximal effect
# [15] = biological target: Retinal dehydrogenase 2 (Homo sapiens) (UniProt O94788); assay: qHTS for Inhibitors of the Aldehyde Dehydrogenase Family (ALDH1A2) Confirmation screens (AID 2061314); further: nearly all actives have a fitted effect of over 65% in size; further: potency means the concentration at half of the fitted maximal effect
# [16] = biological target: Aldehyde dehydrogenase 1A1 (Homo sapiens) (UniProt P00352); assay: qHTS for Inhibitors of the Aldehyde Dehydrogenase Family (ALDH1A1) Confirmatory screens (AID 2061316); further: nearly all actives have a fitted effect of over 65% in size; further: potency means the concentration at half of the fitted maximal effect
smiles,measurement,setting,value
NC[C@H](O)c1ccc(O)c(O)c1,Potency,[1],inactive
same,Potency,[2],inactive
same,viability,[3],116%
same,Potency,[4],inactive
same,Potency,[5],inactive
same,Potency,[6],inactive
same,Potency,[7],inactive
same,Potency,[8],inactive
CCn1cc(C(=O)O)c(=O)c2ccc(C)nc21,Potency,[1],inactive
same,Potency,[9],inactive
CCC1(c2ccccc2)C(=O)NCNC1=O,Potency,[1],inactive
same,Potency,[9],inactive
same,Potency,[4],inactive
same,Potency,[5],inactive
same,Potency,[10],inactive
same,Potency,[6],inactive
same,Potency,[7],inactive
same,Potency,[8],inactive
CN(C)CCOC(c1ccccc1)c1ccccc1,Potency,[1],inactive
same,viability,[3],105%
same,Potency,[4],inactive
same,Potency,[10],inactive
same,Potency,[6],inactive
same,Potency,[7],inactive
same,Potency,[8],inactive
COc1nc(C)nc(Cl)c1NC1=NCCN1,Potency,[1],inactive
same,Potency,[9],inactive
same,viability,[3],107%
same,Potency,[4],inactive
same,Potency,[10],inactive
same,Potency,[6],inactive
same,Potency,[7],inactive
same,Potency,[8],inactive
O=C1c2c(O)ccc(O)c2C(=O)c2c(NCCNCCO)ccc(NCCNCCO)c21,Potency,[1],inactive
same,Potency,[3],742 nM (active)
same,Potency,[4],209 nM (active)
same,Potency,[5],74.2 nM (active)
same,Potency,[10],132 nM (active)
same,Potency,[6],148 nM (active)
same,Potency,[7],372 nM (active)
same,Potency,[8],372 nM (active)
O=C([C@H]1C[C@H](Oc2ccccc2)CN1S(=O)(=O)c1ccc(F)cc1)N1CCOCC1,Potency,[11],inactive
CC(C)c1ccccc1-c1ncc(F)c(NCc2ccc(-c3cccnc3)cc2)n1,Potency,[11],5010 nM (active)
same,Potency,[12],14100 nM (active)
same,Potency,[13],inactive
same,Potency,[14],8960 nM (active)
same,Potency,[15],inactive
Oc1cc(Nc2cccnc2)cc2cccnc12,Potency,[11],inactive
same,Potency,[12],inactive
same,Potency,[13],inactive
same,Potency,[14],283 nM (active)
same,Potency,[15],inactive
COc1ccc(-c2cnc(C)o2)cc1S(=O)(=O)Nc1ccc(C)c(F)c1,Potency,[11],inactive
Cc1ccc(O)c(NC(=O)c2cc(-c3ccc(F)cc3)on2)c1,Potency,[11],inactive
O=C(CNC(=O)c1ccc(-c2cccc(C(F)(F)F)c2)cc1)NCc1ccccc1,Potency,[11],inactive
COc1nc2ccc(Br)cc2cc1[C@@H](c1ccccc1)[C@@](O)(CCN(C)C)c1cccc2ccccc12,Potency,[11],1270 nM (active)
same,Potency,[12],896 nM (active)
same,Potency,[13],708 nM (active)
same,Potency,[14],8960 nM (active)
same,Potency,[9],1260 nM (active)
same,Potency,[15],1790 nM (active)
same,Potency,[16],142 nM (active)
C=C(C(=O)OC)C1CCC2(C)C(O[C@@H]3O[C@H](CO)[C@@H](O)[C@H](O)[C@H]3O)CC(=O)C(C)C2C1O (some centres not stated),Potency,[11],inactive
same,Potency,[12],inactive
same,Potency,[13],inactive
same,Potency,[14],11000 nM (active)
same,Potency,[15],inactive
COCc1cccc(-c2ccc3c(n2)c(=O)ncn3Cc2ccccc2)c1,Potency,[11],inactive
CCN1CCN(c2ccc(Nc3ccc(-c4ccc(C(N)=O)cc4)n4ncnc34)cc2)CC1,Potency,[11],inactive
same,Potency,[12],inactive
same,Potency,[13],inactive
CCN1CCN(C(=O)N[C@@H](C(=O)N[C@@H]2C(=O)N3[C@@H]2SC(C)(C)[C@@H]3C(=O)O)c2ccccc2)C(=O)C1=O,Potency,[11],inactive
same,Potency,[12],inactive
same,Potency,[13],inactive
same,Potency,[14],inactive
same,Potency,[9],inactive
same,Potency,[15],inactive
same,Potency,[2],inactive
same,Potency,[16],inactive
FC(F)(F)c1ccnc(-c2cc(NCc3ccccn3)nc3[nH]ccc23)c1,Potency,[11],inactive
COc1cc(NC(=O)CCS(=O)(=O)c2ccc3c(c2)n(C)c(=O)c(=O)n3C)cc(OC)c1,Potency,[11],inactive
Cc1cc2occ(CN(C)CCN(C)Cc3cn(-c4cccc(C(F)(F)F)c4)c4ccccc34)c(=O)c2cc1C,Potency,[11],inactive
same,Potency,[12],inactive
same,Potency,[13],inactive
same,Potency,[14],inactive
same,Potency,[9],inactive
same,Potency,[15],inactive
same,Potency,[2],inactive
same,Potency,[16],10100 nM (active)
COc1ccc(-c2nc3ccccc3s2)cc1,Potency,[11],inactive
same,Potency,[12],1700 nM (active)
same,Potency,[13],inactive
same,Potency,[14],1420 nM (active)
same,Potency,[15],inactive
O=C(NCc1cccs1)c1nc(-c2ccc(F)cc2)c2ccccn12,Potency,[11],inactive
same,Potency,[12],inactive
CCN1CCN(C(=O)CNC(=O)c2cccc(-c3ccsc3)c2)CC1,Potency,[11],inactive
COc1ccc(-c2cccc(C(=O)NCc3ccccc3)c2)nn1,Potency,[11],inactive
Oc1cc(Nc2ccccc2)cc2cccnc12,Potency,[11],inactive
same,Potency,[12],inactive
same,Potency,[13],inactive
same,Potency,[14],283 nM (active)
same,Potency,[15],inactive
CCN1C(=O)c2ccccc2S(=O)c2ccc(C(=O)NCc3ccc(C)cc3)cc21 (configuration not stated),Potency,[11],inactive
C[C@H]1CO[C@@H]2Cn3cc(C(=O)NCc4ccc(F)cc4F)c(=O)c(O)c3C(=O)N12,Potency,[11],inactive
same,Potency,[12],inactive
same,Potency,[13],inactive
same,Potency,[14],inactive
same,Potency,[9],inactive
same,Potency,[15],inactive
same,Potency,[2],inactive
same,Potency,[16],inactive
Cc1ccc(S(=O)(=O)N2CCN(C3CCN(CCc4ccccc4)C3=O)CC2)cc1 (configuration not stated),Potency,[11],inactive
COc1ccc2c(c1)CCc1c(C(=O)Nc3ccc(F)c(Cl)c3)noc1-2,Potency,[11],inactive
Cc1ccc(-c2cnc(N3CCC(C(N)=O)CC3)s2)cc1,Potency,[11],25100 nM (active)
same,Potency,[12],10100 nM (active)
same,Potency,[13],inactive
CCOc1cccn2c(=O)c(-c3cc(C)n(-c4ccc(Cl)cc4)n3)c(C)nc12,Potency,[11],inactive
Nc1ncnc2c1ncn2[C@@H]1O[C@H](CN[S+](=O)([O-])NC(=O)c2cccc(-c3noc(-c4ccccc4F)n3)c2)[C@@H](O)[C@H]1O,Potency,[11],inactive
same,Potency,[12],1200 nM (active)
same,Potency,[13],inactive
same,Potency,[14],252 nM (active)
same,Potency,[15],14200 nM (active)
COCCC1(NC(=O)c2ccccc2)CCN(S(=O)(=O)c2ccc(C#N)cc2)CC1,Potency,[11],inactive
COc1ccc(O)c(C2Nc3ccccc3C(=O)N2Cc2ccccc2)c1 (configuration not stated),Potency,[11],inactive
same,Potency,[12],12700 nM (active)
same,Potency,[13],inactive
COc1ccc(OC)c(S(=O)(=O)NCC(c2ccc(N(C)C)cc2)N2CCOCC2)c1 (configuration not stated),Potency,[11],inactive
CC(C)C[C@H]1C(=O)N2CCC[C@H]2[C@]2(O)O[C@](NC(=O)[C@@H]3C=C4c5cccc6[nH]c(Br)c(c56)C[C@H]4N(C)C3)(C(C)C)C(=O)N12,Potency,[11],inactive
same,Potency,[12],inactive
NC(=O)[C@H](CC1CCCCC1)NC(=O)[C@H]1CN(C(=O)c2cccc(F)c2)CCN1C(=O)C1CCNCC1,Potency,[11],inactive
CCOC(=O)Cn1c(=O)oc2cc(S(=O)(=O)N3CCN(c4cccc(Cl)c4)CC3)ccc21,Potency,[11],inactive

# From PubChem BioAssay (NCATS)
